Assay outcomes deposited in PubChem by National Center for Advancing Translational Sciences (NCATS).
Rows were chosen to be rich in hits. Some 2.4% of all compounds tested hit in one or more screens of this group.
Prx2 Sm inh – Schistosoma mansoni Prx2 inhibition | actives 0.07% (n = 65,000) | Potency, µM | S. mansoni Prx2 activity coupled to TGR/GSH (TGR is thioredoxin glutathione reductase), NADPH fluorescence loss, qHTS
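Prx2 inhibition was measured as reduced NADPH consumption when electrons flowed from NADPH through TGR and glutathione to Prx2 and H2O2. Plates were read kinetically over 8 min; enzyme reagents were held at 4 deg C during dispensing.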
AmpC inh det – AmpC beta-lactamase inhibition, detergent assay; P00811; purified AmpC, nitrocefin hydrolysis with detergent; Potency, µM (titrated, usually from 28.7 µM); actives 0.09% (n = 71,000); active = well fitted curve in the direction sought with a large enough effect; inconclusive = small, poorly fitted or top-dose-only effect
Target sequence (P00811 whole entry, looked up): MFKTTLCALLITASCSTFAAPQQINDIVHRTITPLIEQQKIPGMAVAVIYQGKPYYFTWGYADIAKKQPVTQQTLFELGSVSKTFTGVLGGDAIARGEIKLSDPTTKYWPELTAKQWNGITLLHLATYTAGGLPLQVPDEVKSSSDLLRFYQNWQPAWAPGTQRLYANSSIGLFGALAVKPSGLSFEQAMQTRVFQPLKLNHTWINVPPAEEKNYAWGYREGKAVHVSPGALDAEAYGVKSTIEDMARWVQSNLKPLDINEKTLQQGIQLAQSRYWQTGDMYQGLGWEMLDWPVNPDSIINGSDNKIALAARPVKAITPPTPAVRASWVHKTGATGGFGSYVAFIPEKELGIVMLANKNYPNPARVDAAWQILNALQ
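E. coli AmpC (5.3 nM) in 20 mM phosphate pH 7.0 with 0.01% Triton X-100, preincubated 15 min RT with compound; nitrocefin (2 uL of 800 uM stock) hydrolysis followed by 480 nm absorbance every 20 s over 4 min.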
LT uptake inh – blocks cellular internalization of anthrax lethal toxin; AID 912; Cells, anthrax lethal toxin internalization, FRET ratio (460/530); actives 0.67% (n = 70,000); Potency, µM (series often up to 40 µM), hits mostly inhibitors; also: nearly all actives have a fitted effect of over 50% in size
AmpC inh no det – blocks E. coli AmpC beta-lactamase in absence of detergent. actives 1.8% (n = 71,000). Potency, µM (top dose mostly 28.7 µM). AmpC nitrocefin hydrolysis, absorbance 480 nm, no detergent. P00811
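AmpC, 20 mM phosphate pH 7.0; 15 min cpd preinc, RT; start with nitrocefin (800 uM stock); A480 kinetic read, 20 s intervals, 4 min. No-enzyme wells = negative control.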
Each line names hits and unclear results; the compound was inactive in the other large screens; ! = not active in a repeat; [ ] = remark or other dose. Unless noted, calls follow the shape of the full dose curve.

NC(N)=N/N=C\c1ccc(O)c(C(=O)O)c1	none
CCc1ccccc1S(=O)(=O)Cc1ccc(C(=O)NCc2ccc3c(c2)OCO3)o1	LT uptake inh inconclusive, AmpC inh no det 3.98µM[single pt active]
COC[C@H]1OC(=O)c2coc3c2[C@@]1(C)C1=C(C3=O)[C@H]2CCC(=O)[C@@]2(C)C[C@H]1OC(C)=O	LT uptake inh inconclusive
O=C(Nc1ccc(Nc2ccccc2)cc1)c1ccc(Br)o1	LT uptake inh 13µM
c1ccc2c(c1)c1c3n2CCNC3CCC1 (stereo not drawn)	LT uptake inh inconclusive
CN1CCN(CCNC(=O)c2cc3c(=O)n(C)c4ccccc4c3n2C)CC1	LT uptake inh inconclusive, AmpC inh no det 4µM[single pt active]
O=C(CCCCn1c(=O)[nH]c2ccccc2c1=O)NC1CCN(Cc2ccccc2)CC1	AmpC inh no det 3.2µM[single pt active]
O=C(Oc1ccccc1)N1CCC[C@@]2(CCN(c3ccccc3)C2)C1	none
O=C(c1ccc(COc2ccc(Cl)cc2)o1)N1CCN(Cc2ccc3c(c2)OCO3)CC1	none (no result: Prx2 Sm inh)
COc1ccccc1Oc1ccc2c(c1)C(=O)N(c1ccc(O)cc1)C2=O	AmpC inh no det 13µM[single pt active]
Clc1ccc([C@@H](c2ccccc2Cl)C(Cl)Cl)cc1	LT uptake inh inconclusive
CCn1cc(C(=O)NCC2CCCO2)c(=O)c2cc(S(=O)(=O)N(C)C)ccc21 (stereo not drawn)	AmpC inh no det 4µM[single pt active]
O=C(Nc1ccc2c(c1)OCO2)c1ccc(COc2ccc3c(c2)CCC3)o1	LT uptake inh 6.3µM
O=c1cc(-c2ccccc2O)oc2c1ccc1ccccc12	LT uptake inh inconclusive
CN1CCN(c2ncnc3ccc(-c4ccccc4C#N)cc23)CC1	LT uptake inh inconclusive
CN1CCc2c(sc3c2C(=O)NC(c2ccco2)N3)C1 (stereo not drawn)	LT uptake inh inconclusive
CCC[C@@H]1O[C@@H]2C[C@@H]3[C@@H]4CCC5=CC(=O)C=C[C@@]5(C)[C@H]4[C@H](O)C[C@@]3(C)[C@@]2(C(=O)CO)O1	none
Cc1csc2nc(CSc3nncn3-c3ccccc3)c(Br)n12	none
COc1ccc2c(c1)[n+]([O-])c(/C(C)=N/NC(N)=S)c(C)[n+]2[O-]	none
COc1ccc(S(=O)(=O)Cc2ccc(C(=O)NCc3ccccn3)o2)cc1	LT uptake inh inconclusive, AmpC inh no det 3.98µM[single pt active]
O=C(NCc1ccc2c(c1)OCO2)c1cc2c(s1)CSC2	AmpC inh no det 12.6µM[single pt active]
CCOc1ccc(Cn2nnc(C(=O)NCCc3ccccc3)c2N)cc1	AmpC inh no det 3.98µM[single pt active]
CCCCC=O	none (no result: Prx2 Sm inh)
Cc1ccc2nc(NC(=O)CN(C)S(=O)(=O)c3ccc(Br)s3)sc2c1	LT uptake inh 5µM
C/C=C1\C[C@H](C)[C@](O)(CO)C(=O)OCC2=CCN3CC[C@@H](OC1=O)[C@@H]23	LT uptake inh inconclusive
Cc1cc(O)c(C(C)(C)C)cc1Sc1cc(C(C)(C)C)c(O)cc1C	LT uptake inh inconclusive, AmpC inh no det 13µM (no result: Prx2 Sm inh)
Cc1nc(C)c(-c2csc(NCc3ccco3)n2)s1	none
CC(=O)c1ccc(OCC(O)CN2CCC(C)CC2)cc1 (stereo not drawn)	AmpC inh no det 4µM[single pt active]
Cc1cc(C)cc(N(CC(=O)N2CCN(Cc3ccccc3)CC2)S(=O)(=O)c2c(C)noc2C)c1	AmpC inh no det 4µM[single pt active]
Clc1ccc(C(c2ccc(Cl)cc2)C(Cl)(Cl)Cl)cc1	LT uptake inh 6.3µM, AmpC inh no det inconclusive (no result: Prx2 Sm inh)
Cc1ccc2c(c1)-c1c(cnn1CC(=O)Nc1ccccc1N1CCN(C)CC1)CO2	LT uptake inh 5µM
COc1ccccc1OCCCCNC(C)(C)C	none
CCn1c(SCc2ccc(OC)cc2)nnc1-c1ccncc1	LT uptake inh 13µM
C=C[C@@H]1CN2CC[C@H]1C[C@H]2[C@@H](O)c1ccnc2ccccc12	LT uptake inh inconclusive
CCCCCS(=O)(=O)CCCCCCCCCCn1c(-c2ccc(O)cc2)c(C)c2cc(O)ccc21	LT uptake inh 5.01µM (no result: Prx2 Sm inh, AmpC inh det, AmpC inh no det)
COc1ccccc1CNC(=O)C1CCC(CNc2c(N3CCOCC3)c(=O)c2=O)CC1 (stereo not drawn)	LT uptake inh inconclusive
CCC(C)NC(=O)c1ccc(CS(=O)(=O)c2ccc(OC)cc2)o1 (stereo not drawn)	AmpC inh no det 3.98µM[single pt active]
Nc1ncnc2c([C@@H]3O[C@@H](CO)[C@H](O)[C@@H]3O)nsc12	LT uptake inh inconclusive
CCN(CC)c1ccc(C(=O)Nc2cccc(F)c2)cc1	LT uptake inh 10µM
O=c1[nH]c(=O)n([C@H]2C[C@H](O)[C@H](CO)O2)cc1/C=C\Br	none
NCC[C@H]1CCC[C@H](CCN)N1	none
Cc1ccccc1NC(=O)CSc1nc(N)c(C#N)c(-c2cccs2)c1C#N	AmpC inh no det 10µM
O=C(Nc1cccc(S(=O)(=O)C(F)F)c1)c1ccc(Cl)c(S(=O)(=O)N2CCOCC2)c1	LT uptake inh 10µM
Cc1ccc(-n2ncc3c(=O)[nH]c(SCC(=O)N4CCOCC4)nc32)cc1	none
O=C(CCCN1CCC2(CC1)C(=O)N(Cc1cccc(F)c1)CN2c1ccccc1)c1ccc(F)cc1	LT uptake inh inconclusive, AmpC inh no det 20µM[single pt active]
O=C(Cn1cnnn1)OCC(=O)c1ccc(Cl)s1	AmpC inh no det 13µM
COc1ccc(OCc2nnc3n2N=C(c2ccc(Br)cc2)CS3)cc1	LT uptake inh inconclusive, AmpC inh no det 3.98µM[single pt active]
O=C(Nc1cnn(Cc2ccc(Cl)cc2Cl)c1)c1noc2c1CCCC2	LT uptake inh inconclusive, AmpC inh no det 4µM[single pt active]
COc1ccc2[nH]cc(CCNc3ccnc(-c4ccccc4C)n3)c2c1	LT uptake inh inconclusive
